About 79,000 compounds went through this panel and 15% of them were active in at least one assay; those are over-represented in the sample as a whole. Calls of active or inactive are those of the source. Cut-off read from the data, not from the text of the source: active = growth inhibition above about 70%; inactive = the rest.
Experiments:
[1] = NCI Yeast Anticancer Drug Screen. Data for the mlh1 strain (AID 171);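 note: 0% = growth of vehicle-treated control cultures of the same strain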; details: S. cerevisiae mlh1 strain growth inhibition, hits give high values
In short: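 Measured: yeast growth. Reference: vehicle-treated controls. Organism: strain with a defined alteration affecting DNA damage repair or cell cycle control, treated with compound.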

[2] = NCI Yeast Anticancer Drug Screen. Data for the sgs1 strain (AID 173);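 note: 0% = growth of vehicle-only control cultures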; details: S. cerevisiae sgs1 mutant, hits give high values
In short: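 Each compound was added to cultures of the altered yeast strain. Growth was recorded, and inhibition was derived by comparison with vehicle controls.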

[3] = NCI Yeast Anticancer Drug Screen. Data for the mlh1 rad18 strain (AID 175); details: S. cerevisiae mlh1 rad18 strain growth inhibition, hits give high values
In short: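 Genetically defined yeast (DNA repair-deficient) exposed to compounds; growth inhibition determined relative to vehicle.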

[4] = NCI Yeast Anticancer Drug Screen. Data for the rad18 strain (AID 177); details: S. cerevisiae rad18 mutant growth inhibition, hits give high values
In short: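 Vehicle-treated cultures served as the baseline for scoring compound-induced growth inhibition in DNA-repair-mutant yeast.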

[5] = NCI Yeast Anticancer Drug Screen. Data for the rad52 strain (AID 147);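 note: 0% = growth of vehicle-treated control cultures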; details: S. cerevisiae rad52 mutant growth inhibition, hits give high values
In short: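 The repair-mutant yeast strain was incubated with compounds, then growth was read and inhibition derived relative to vehicle.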

[6] = NCI Yeast Anticancer Drug Screen. Data for the wt1 strain (AID 149);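 note: 0% = growth of vehicle-treated wt1 cultures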; details: S. cerevisiae wt1 strain (SPY 50644) growth inhibition, hits give high values
In short: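 Each compound is tested on wt1 yeast and the loss of growth versus vehicle gives the inhibition value.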

[7] = NCI Yeast Anticancer Drug Screen. Data for the rad50EPP+ strain (AID 151);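 note: 0% = growth of vehicle-treated control cultures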; details: S. cerevisiae rad50 mutant strain, hits give high values
In short: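 Vehicle-normalised growth inhibition; rad50EPP+ yeast strain, altered in DNA damage repair, compound-treated.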

[8] = NCI Yeast Anticancer Drug Screen. Data for the rad50 strain (AID 155);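 note: 0% = growth of vehicle-only cultures of the same strain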; details: S. cerevisiae rad50 strain growth inhibition, hits give high values
In short: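 Vehicle-treated cultures provide the reference for the growth inhibition reported for compound-exposed, repair-deficient yeast.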

[9] = NCI Yeast Anticancer Drug Screen. Data for the mec2-1 strain (AID 157); details: S. cerevisiae mec2-1 strain, hits give high values
In short: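 Mutant yeast (mec2-1) grown with compound; growth inhibition relative to vehicle control reported.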

[10] = NCI Yeast Anticancer Drug Screen. Data for the rad14 strain (AID 159);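 note: 0% = growth of vehicle-treated control cultures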; details: S. cerevisiae rad14 strain growth inhibition, hits give high values
In short: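 Inhibition of growth is reported for a repair-deficient yeast mutant following compound treatment, calculated relative to cultures that received vehicle.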

[11] = NCI Yeast Anticancer Drug Screen. Data for the sgs1 mgt1 strain (AID 161);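 note: 0% = growth of cultures given vehicle only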; details: S. cerevisiae sgs1 mgt1 strain, hits give high values
In short: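 Yeast cells carrying a defined DNA-repair defect were exposed to test compounds. Growth inhibition was measured relative to vehicle-treated controls.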

[12] = NCI Yeast Anticancer Drug Screen. Data for the CLN2oe strain (AID 163);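 note: 0% = growth of vehicle-only control cultures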; details: S. cerevisiae CLN2oe strain, hits give high values
In short: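 Compounds are applied to yeast harbouring a defined cell-cycle control change; reduced growth compared with vehicle-treated controls gives the value.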

[13] = NCI Yeast Anticancer Drug Screen. Data for the cln2 rad14 strain (AID 165);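 note: 0% = growth equal to vehicle treated cultures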; details: S. cerevisiae cln2 rad14 strain, hits give high values
In short: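 Readout is yeast growth inhibition versus vehicle-treated controls, using a strain with cln2 and rad14 alterations exposed to compound.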

[14] = NCI Yeast Anticancer Drug Screen. Data for the bub3 strain (AID 167); details: S. cerevisiae bub3 mutant strain, hits give high values
In short: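 Mutant yeast screening strain plus compound; vehicle-treated cultures serve as the 0% inhibition reference.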

[15] = NCI Yeast Anticancer Drug Screen. Data for the wt2 strain (AID 169); details: S. cerevisiae wt2 strain growth inhibition, hits give high values
In short: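 Against vehicle-treated controls, the growth of yeast exposed to each compound was compared, and the inhibition was recorded.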

[16] = at 5.0 µM (retest, dose inferred, filed as 0.5)
[17] = at 50.0 µM (retest, dose inferred, filed as 5.0)

Measured: growth inhibition

CCCCCCCCCCCc1nc(N)n[nH]1
inactive: [2]; at 1.2 µM -5% | [2]; at 3.7 µM -13% | [2]; at 11.0 µM 21% | [3]; [16] -154% | [3]; [17] 20% | [4]; at 1.2 µM -12% | [4]; at 3.7 µM -5% | [4]; at 11.0 µM -7% | [4]; at 33.0 µM 68%
active: [1]; at 33.0 µM 79% | [1]; at 100.0 µM 95% | [2]; at 33.0 µM 92% | [2]; at 100.0 µM 96% | [3]; at 50.0 µM 93% | [4]; at 100.0 µM 94%

CCc1nc(N)nc(N)c1-c1ccc(NCCCCCCN)c([N+](=O)[O-])c1
inactive: [5]; at 1.2 µM -3% | [5]; at 3.7 µM 0% | [5]; at 11.0 µM 2% | [5]; at 33.0 µM 11% | [5]; at 100.0 µM 32% | [6]; at 1.2 µM -1% | [6]; at 3.7 µM -1% | [6]; at 11.0 µM -1% | [6]; at 33.0 µM -3% | [6]; at 100.0 µM -4% | [7]; at 1.2 µM -6% | [7]; at 3.7 µM -3% | [7]; at 11.0 µM -3% | [7]; at 33.0 µM 1% | [7]; at 100.0 µM 17% | [8]; at 1.2 µM 0% | [8]; at 3.7 µM -2% | [8]; [16] -16% | [8]; at 11.0 µM 11% | [8]; at 33.0 µM 17% | [8]; [17] -4% | [8]; at 100.0 µM 42% | [9]; at 1.2 µM -1% | [9]; at 3.7 µM -4% | [9]; [16] 4% | [9]; at 11.0 µM -4% | [9]; at 33.0 µM -4% | [9]; [17] -10% | [9]; at 100.0 µM 11% | [10]; at 1.2 µM 4% | [10]; at 3.7 µM -4% | [10]; at 11.0 µM -3% | [10]; at 33.0 µM -13% | [10]; at 100.0 µM 0% | [11]; [16] -22% | [11]; [17] -16% | [12]; at 1.2 µM -3% | [12]; at 3.7 µM 1% | [12]; at 11.0 µM -5% | [12]; at 33.0 µM 0% | [12]; at 100.0 µM -5% | [13]; [16] -19% | [14]; at 1.2 µM -7% | [14]; at 3.7 µM -4% | [14]; [16] 11% | [14]; at 11.0 µM 9% | [14]; at 33.0 µM 17% | [14]; [17] -16% | [14]; at 100.0 µM -2% | [15]; at 1.2 µM -1% | [15]; at 3.7 µM 0% | [15]; at 11.0 µM -2% | [15]; at 33.0 µM -3% | [15]; at 100.0 µM -4% | [2]; at 1.2 µM -3% | [2]; at 3.7 µM -2% | [2]; at 11.0 µM -3% | [2]; at 33.0 µM -5% | [2]; at 100.0 µM -3% | [3]; [16] -27% | [3]; [17] -34%
active: [8]; at 50.0 µM 86% | [9]; at 50.0 µM 95.6% | [11]; at 50.0 µM 92.7% | [13]; [17] 83% | [13]; at 50.0 µM 96.2% | [14]; at 50.0 µM 93.5% | [3]; at 50.0 µM 97.2%

Oc1ccc(Br)cc1C=NC1CCCCC1
active: [5]; at 33.0 µM 95% | [5]; at 100.0 µM 98% | [6]; at 33.0 µM 91% | [6]; at 100.0 µM 99% | [7]; at 33.0 µM 74% | [7]; at 100.0 µM 93% | [8]; at 33.0 µM 97% | [8]; at 50.0 µM 78.9% | [8]; at 100.0 µM 97% | [9]; at 33.0 µM 94% | [9]; at 50.0 µM 88.5% | [9]; at 100.0 µM 99% | [10]; at 11.0 µM 85% | [10]; at 33.0 µM 99% | [10]; at 100.0 µM 99% | [11]; [17] 99% | [11]; at 50.0 µM 85.3% | [13]; [17] 99% | [14]; [17] 99% | [14]; at 50.0 µM 87% | [14]; at 100.0 µM 97% | [15]; at 33.0 µM 74% | [15]; at 100.0 µM 99% | [1]; at 33.0 µM 96% | [1]; at 100.0 µM 99% | [2]; at 33.0 µM 92% | [2]; at 100.0 µM 98% | [3]; at 50.0 µM 77% | [4]; at 33.0 µM 92% | [4]; at 100.0 µM 97%
inactive: [5]; at 1.2 µM 0% | [5]; at 3.7 µM 15% | [5]; at 11.0 µM 35% | [6]; at 1.2 µM -24% | [6]; at 3.7 µM -18% | [6]; at 11.0 µM 6% | [7]; at 1.2 µM 3% | [7]; at 3.7 µM 12% | [7]; at 11.0 µM 35% | [8]; at 1.2 µM -14% | [8]; at 3.7 µM -18% | [8]; [16] 44% | [8]; at 11.0 µM 49% | [8]; [17] 45% | [9]; at 1.2 µM -24% | [9]; at 3.7 µM -21% | [9]; [16] 47% | [9]; at 11.0 µM 11% | [9]; [17] 60% | [10]; at 1.2 µM 15% | [10]; at 3.7 µM 24% | [11]; [16] -2% | [13]; [16] 53% | [13]; at 50.0 µM 57% | [14]; at 1.2 µM -4% | [14]; at 3.7 µM 2% | [14]; [16] 46% | [14]; at 11.0 µM 5% | [14]; at 33.0 µM 59% | [15]; at 1.2 µM -2% | [15]; at 3.7 µM 0% | [15]; at 11.0 µM 15% | [1]; at 1.2 µM -6% | [1]; at 3.7 µM 17% | [1]; at 11.0 µM 59% | [2]; at 1.2 µM 7% | [2]; at 3.7 µM 6% | [2]; at 11.0 µM 39% | [3]; [16] 32% | [3]; [17] 53% | [4]; at 1.2 µM 5% | [4]; at 3.7 µM 11% | [4]; at 11.0 µM 29%

— PubChem BioAssay (NCI)
